The values that follow come from paper PMC7862700, “An all-to-all approach to the identification of sequence-specific readers for epigenetic DNA modifications on cytosine”.

Common to all, as to experiment: DAPPL (digital affinity profiling via proximity ligation, sequencing); 10 mM Tris-HCl pH 7.5, 50 mM NaCl, 1 mM DTT, 4% glycerol, room temperature, 30 min; GST-TFs on glutathione beads, 16-mer random dsDNA library, 0.1% formaldehyde crosslink after washing; high values mean tight binding
Assay [1] deals with T1, FEV (Homo sapiens, UniProt Q99581 1-238).
T1 sequence: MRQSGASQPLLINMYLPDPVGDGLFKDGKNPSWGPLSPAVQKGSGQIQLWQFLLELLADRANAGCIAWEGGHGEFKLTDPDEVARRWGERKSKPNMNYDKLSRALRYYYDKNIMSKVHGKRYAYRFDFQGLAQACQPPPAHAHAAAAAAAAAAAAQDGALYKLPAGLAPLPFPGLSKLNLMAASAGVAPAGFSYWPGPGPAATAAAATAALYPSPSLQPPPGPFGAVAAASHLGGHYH
The settings on record: protein: recombinant; tags: N-terminal GST; dsDNA, one strand shown. In a few lines: (§1)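 After expression in yeast as GST fusions, human transcription factors were bound to glutathione beads, DNA-barcoded and mixed with a tag-only sample. The pools were incubated with 200 nmole of a 16-mer random double-stranded DNA library in Tris/NaCl/DTT/glycerol buffer (30 min, room temperature), washed and crosslinked with 0.1% formaldehyde. Proximity ligation with BsaI/T4 ligase ran for 1 h at 37 °C, before PCR amplification and sequencing on an Illumina NextSeq500. Binding signal is a hexamer's read frequency for a factor divided by its frequency for the tag-only sample.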

Assay [2] has as its target ETV5 (Homo sapiens, UniProt P41161 1-510). Conditions: protein: recombinant; tags: N-terminal GST; dsDNA, one strand shown. In short, it runs like this: as §1
The target of assay [3] is HSF1 (Homo sapiens, UniProt Q00613 1-529). The settings on record: protein: recombinant; tags: N-terminal GST; chain copies: 3; dsDNA, one strand shown. In a few lines:
as §1

The target of assay [4] is T2, SPIC (Homo sapiens, UniProt Q8N5J4 1-248).
T2 sequence: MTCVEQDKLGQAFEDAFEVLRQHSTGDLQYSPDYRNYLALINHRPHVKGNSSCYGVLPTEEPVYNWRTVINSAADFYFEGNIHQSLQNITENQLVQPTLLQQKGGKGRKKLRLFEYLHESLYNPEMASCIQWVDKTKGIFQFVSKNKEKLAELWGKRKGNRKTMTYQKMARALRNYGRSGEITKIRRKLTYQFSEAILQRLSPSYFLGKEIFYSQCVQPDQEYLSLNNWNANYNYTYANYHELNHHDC
Conditions: protein: recombinant; tags: N-terminal GST; dsDNA, one strand shown. In short, it runs like this: as §1

Assay [5] deals with ELF4 (Homo sapiens, UniProt Q99607 1-663). Conditions: protein: recombinant; tags: N-terminal GST; dsDNA, one strand shown. In a few lines:
as §1

The target of assay [6] is T3, ELK4 (Homo sapiens, UniProt P28324-2 1-405).
T3 sequence: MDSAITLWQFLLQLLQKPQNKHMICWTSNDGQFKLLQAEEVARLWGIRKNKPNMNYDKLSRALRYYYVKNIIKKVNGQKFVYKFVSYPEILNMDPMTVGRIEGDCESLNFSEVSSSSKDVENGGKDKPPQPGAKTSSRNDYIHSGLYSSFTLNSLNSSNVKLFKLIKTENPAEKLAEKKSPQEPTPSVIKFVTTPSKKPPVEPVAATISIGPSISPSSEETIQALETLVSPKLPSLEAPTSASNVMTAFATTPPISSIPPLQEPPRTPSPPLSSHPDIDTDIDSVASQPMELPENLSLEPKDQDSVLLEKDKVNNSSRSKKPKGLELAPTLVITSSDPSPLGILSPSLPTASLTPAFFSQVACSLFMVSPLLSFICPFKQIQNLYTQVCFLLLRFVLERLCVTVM
The settings on record: protein: recombinant; tags: N-terminal GST; dsDNA, one strand shown. In short, it runs like this:
as §1

Assay [7] addresses T4, ETV2 (Homo sapiens, UniProt O00321 1-342).
T4 sequence: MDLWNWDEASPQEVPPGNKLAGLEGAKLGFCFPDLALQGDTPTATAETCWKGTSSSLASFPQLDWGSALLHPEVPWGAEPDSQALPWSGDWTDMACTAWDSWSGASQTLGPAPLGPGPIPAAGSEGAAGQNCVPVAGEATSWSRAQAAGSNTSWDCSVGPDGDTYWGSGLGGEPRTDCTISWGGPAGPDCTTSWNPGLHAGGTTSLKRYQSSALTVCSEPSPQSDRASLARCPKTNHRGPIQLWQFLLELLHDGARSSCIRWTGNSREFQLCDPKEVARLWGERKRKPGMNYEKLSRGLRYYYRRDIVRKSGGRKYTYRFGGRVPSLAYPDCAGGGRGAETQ
The settings on record: protein: recombinant; tags: N-terminal GST; dsDNA, one strand shown. In short, it runs like this:
as §1

In assay [8] the target is T5, ELF3 (Homo sapiens, UniProt P78545 1-371).
T5 sequence: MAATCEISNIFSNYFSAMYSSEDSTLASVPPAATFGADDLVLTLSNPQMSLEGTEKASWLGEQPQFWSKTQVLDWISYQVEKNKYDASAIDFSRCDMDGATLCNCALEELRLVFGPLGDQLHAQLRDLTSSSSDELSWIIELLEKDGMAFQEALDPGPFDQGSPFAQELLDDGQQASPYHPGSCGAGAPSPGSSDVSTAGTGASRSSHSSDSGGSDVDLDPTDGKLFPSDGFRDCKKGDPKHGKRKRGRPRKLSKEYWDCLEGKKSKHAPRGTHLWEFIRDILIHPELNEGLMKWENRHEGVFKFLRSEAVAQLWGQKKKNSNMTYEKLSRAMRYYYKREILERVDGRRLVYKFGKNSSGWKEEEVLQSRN
The settings on record: protein: recombinant; tags: N-terminal GST; dsDNA, one strand shown. In a few lines:
as §1

The target in assay [9] is CRX (Homo sapiens, UniProt O43186 1-299). Conditions: protein: recombinant; tags: N-terminal GST; dsDNA, one strand shown. In a few lines:
as §1

For assay [10], the target named is ETV1 (Homo sapiens, UniProt P50549 1-477). The settings on record: protein: recombinant; tags: N-terminal GST; dsDNA, one strand shown. In a few lines:
as §1

Sequence of HSF1 (Q00613 whole entry): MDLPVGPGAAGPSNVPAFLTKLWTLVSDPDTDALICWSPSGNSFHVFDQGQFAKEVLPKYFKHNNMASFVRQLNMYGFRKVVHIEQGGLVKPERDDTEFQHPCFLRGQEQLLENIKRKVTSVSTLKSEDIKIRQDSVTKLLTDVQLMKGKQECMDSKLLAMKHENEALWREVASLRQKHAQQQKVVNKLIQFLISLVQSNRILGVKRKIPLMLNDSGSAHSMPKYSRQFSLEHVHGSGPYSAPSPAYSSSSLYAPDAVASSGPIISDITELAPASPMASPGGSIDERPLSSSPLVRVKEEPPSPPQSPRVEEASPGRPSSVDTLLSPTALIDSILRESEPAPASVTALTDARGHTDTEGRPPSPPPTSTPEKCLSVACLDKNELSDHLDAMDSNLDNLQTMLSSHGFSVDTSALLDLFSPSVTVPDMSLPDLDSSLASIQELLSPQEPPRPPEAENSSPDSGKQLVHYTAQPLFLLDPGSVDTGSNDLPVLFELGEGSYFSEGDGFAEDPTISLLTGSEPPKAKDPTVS
Sequence of ETV1 (P50549 whole entry): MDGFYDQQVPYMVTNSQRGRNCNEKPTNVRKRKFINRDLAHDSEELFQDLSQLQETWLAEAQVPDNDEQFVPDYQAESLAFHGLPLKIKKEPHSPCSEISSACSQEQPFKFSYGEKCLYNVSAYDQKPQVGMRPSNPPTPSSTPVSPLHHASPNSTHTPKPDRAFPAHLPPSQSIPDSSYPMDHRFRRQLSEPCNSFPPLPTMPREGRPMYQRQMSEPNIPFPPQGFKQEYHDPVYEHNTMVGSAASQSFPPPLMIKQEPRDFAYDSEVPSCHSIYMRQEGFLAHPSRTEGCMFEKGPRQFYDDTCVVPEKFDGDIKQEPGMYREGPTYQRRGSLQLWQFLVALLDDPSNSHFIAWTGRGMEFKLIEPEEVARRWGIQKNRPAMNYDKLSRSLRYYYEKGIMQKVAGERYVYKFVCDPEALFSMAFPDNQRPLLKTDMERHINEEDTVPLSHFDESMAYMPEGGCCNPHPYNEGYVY
Sequence of ETV5 (P41161 whole entry): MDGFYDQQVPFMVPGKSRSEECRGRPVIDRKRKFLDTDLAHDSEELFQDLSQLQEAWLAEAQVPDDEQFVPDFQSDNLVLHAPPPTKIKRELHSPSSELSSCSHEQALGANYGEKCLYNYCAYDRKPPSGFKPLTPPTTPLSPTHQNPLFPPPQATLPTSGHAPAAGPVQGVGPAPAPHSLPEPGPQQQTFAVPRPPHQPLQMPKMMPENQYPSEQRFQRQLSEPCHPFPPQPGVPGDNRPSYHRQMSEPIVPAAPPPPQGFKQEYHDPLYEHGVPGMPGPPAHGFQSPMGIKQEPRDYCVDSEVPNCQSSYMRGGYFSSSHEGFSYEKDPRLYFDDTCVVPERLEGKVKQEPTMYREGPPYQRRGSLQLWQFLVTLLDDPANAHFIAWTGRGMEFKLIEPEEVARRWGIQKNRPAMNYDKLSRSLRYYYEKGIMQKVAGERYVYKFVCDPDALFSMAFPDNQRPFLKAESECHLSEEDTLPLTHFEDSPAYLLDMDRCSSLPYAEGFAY
Sequence of ELF4 (Q99607 whole entry): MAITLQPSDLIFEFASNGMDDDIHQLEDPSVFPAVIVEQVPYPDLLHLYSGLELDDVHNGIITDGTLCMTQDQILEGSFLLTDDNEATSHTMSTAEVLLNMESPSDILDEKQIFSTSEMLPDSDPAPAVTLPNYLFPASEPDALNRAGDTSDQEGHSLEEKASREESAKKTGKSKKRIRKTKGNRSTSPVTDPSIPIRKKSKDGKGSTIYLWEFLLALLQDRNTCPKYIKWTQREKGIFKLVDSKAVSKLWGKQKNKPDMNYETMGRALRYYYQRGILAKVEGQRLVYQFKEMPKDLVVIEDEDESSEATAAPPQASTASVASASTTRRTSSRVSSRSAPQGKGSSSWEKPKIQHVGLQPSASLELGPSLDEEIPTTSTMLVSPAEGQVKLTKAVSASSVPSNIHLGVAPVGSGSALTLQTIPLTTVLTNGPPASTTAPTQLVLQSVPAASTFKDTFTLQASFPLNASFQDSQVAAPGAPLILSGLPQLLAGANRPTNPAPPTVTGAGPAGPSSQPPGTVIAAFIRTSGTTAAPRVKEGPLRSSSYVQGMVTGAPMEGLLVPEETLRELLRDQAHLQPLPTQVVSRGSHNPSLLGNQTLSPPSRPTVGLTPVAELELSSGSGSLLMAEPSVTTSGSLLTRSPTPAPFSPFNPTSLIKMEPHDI
Sequence of CRX (O43186 whole entry): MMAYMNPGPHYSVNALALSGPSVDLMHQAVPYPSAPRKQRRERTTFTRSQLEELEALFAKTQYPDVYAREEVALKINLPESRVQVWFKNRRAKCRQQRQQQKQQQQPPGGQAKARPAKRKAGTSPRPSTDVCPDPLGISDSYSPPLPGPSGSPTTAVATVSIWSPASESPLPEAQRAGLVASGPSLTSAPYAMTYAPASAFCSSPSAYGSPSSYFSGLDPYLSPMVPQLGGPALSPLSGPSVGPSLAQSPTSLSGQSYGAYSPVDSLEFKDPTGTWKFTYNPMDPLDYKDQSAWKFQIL

For AACTCC, the binding signal in assay [1] was 1.32 fold enrichment (6-mer frequency, TF over GST control); in assay [2] it was 1.32 fold enrichment (6-mer frequency, TF over GST control); in assay [3] it was 1.23 fold enrichment (6-mer frequency, TF over GST control); in [4], 1.32 fold enrichment (6-mer frequency, TF over GST control); in assay [5], 1.3 fold enrichment (6-mer frequency, TF over GST control); in assay [6], 1.13 fold enrichment (6-mer frequency, TF over GST control). The binding signal in assay [7] was 1.23 fold enrichment (6-mer frequency, TF over GST control); in [8], 1.13 fold enrichment (6-mer frequency, TF over GST control); in [9], 1.19 fold enrichment (6-mer frequency, TF over GST control); in assay [10] it was 1.26 fold enrichment (6-mer frequency, TF over GST control).

For CAATCC, the binding signal was 1.17 fold enrichment (6-mer frequency, TF over GST control) in [1]; 1.12 fold enrichment (6-mer frequency, TF over GST control) in assay [2]; 1.37 fold enrichment (6-mer frequency, TF over GST control) in assay [3]; 1.11 fold enrichment (6-mer frequency, TF over GST control) in [4]; 1.19 fold enrichment (6-mer frequency, TF over GST control) in assay [5]; 1.19 fold enrichment (6-mer frequency, TF over GST control) in assay [6]. The binding signal in [7] is 1.38 fold enrichment (6-mer frequency, TF over GST control); in assay [8] it was 1.3 fold enrichment (6-mer frequency, TF over GST control); in assay [9] it was 1.6 fold enrichment (6-mer frequency, TF over GST control); in [10] it was 1.19 fold enrichment (6-mer frequency, TF over GST control).

On to CTTATG, for which the binding signal in assay [1] was 1.35 fold enrichment (6-mer frequency, TF over GST control); in assay [2], 1.5 fold enrichment (6-mer frequency, TF over GST control); in assay [3], 1.64 fold enrichment (6-mer frequency, TF over GST control); in [4], 1.33 fold enrichment (6-mer frequency, TF over GST control); in assay [5], 1.49 fold enrichment (6-mer frequency, TF over GST control); in [6], 1.55 fold enrichment (6-mer frequency, TF over GST control). The binding signal in assay [7] was 1.37 fold enrichment (6-mer frequency, TF over GST control); in assay [8], 1.45 fold enrichment (6-mer frequency, TF over GST control); in assay [9], 2.2 fold enrichment (6-mer frequency, TF over GST control); in [10], 1.58 fold enrichment (6-mer frequency, TF over GST control).

Consider CATCTT, for which the binding signal in assay [1] is 1.16 fold enrichment (6-mer frequency, TF over GST control); in assay [2], 1.21 fold enrichment (6-mer frequency, TF over GST control); in [3] it was 1.17 fold enrichment (6-mer frequency, TF over GST control); in assay [4], 1.11 fold enrichment (6-mer frequency, TF over GST control); in [5], 1.12 fold enrichment (6-mer frequency, TF over GST control); in [6] it was 1.31 fold enrichment (6-mer frequency, TF over GST control). Further, the binding signal in assay [7] is 1.29 fold enrichment (6-mer frequency, TF over GST control); in assay [8], 1.23 fold enrichment (6-mer frequency, TF over GST control); in assay [9], 1.33 fold enrichment (6-mer frequency, TF over GST control); in assay [10], 1.24 fold enrichment (6-mer frequency, TF over GST control).

As for ATTTGG, the binding signal is 1.4 fold enrichment (6-mer frequency, TF over GST control) in [1]; 1.36 fold enrichment (6-mer frequency, TF over GST control) in assay [2]; 1.5 fold enrichment (6-mer frequency, TF over GST control) in assay [3]; 1.34 fold enrichment (6-mer frequency, TF over GST control) in [4]; 1.26 fold enrichment (6-mer frequency, TF over GST control) in [5]; 1.43 fold enrichment (6-mer frequency, TF over GST control) in assay [6]. For the same sequence, the binding signal in [7] was 1.37 fold enrichment (6-mer frequency, TF over GST control); in [8], 1.44 fold enrichment (6-mer frequency, TF over GST control); in [9], 1.73 fold enrichment (6-mer frequency, TF over GST control); in assay [10], 1.36 fold enrichment (6-mer frequency, TF over GST control).

Take GTCTCG: the binding signal in assay [1] was 1.3 fold enrichment (6-mer frequency, TF over GST control); in [2], 1.25 fold enrichment (6-mer frequency, TF over GST control); in assay [3], 1.55 fold enrichment (6-mer frequency, TF over GST control); in assay [4], 1.21 fold enrichment (6-mer frequency, TF over GST control); in assay [5], 1.43 fold enrichment (6-mer frequency, TF over GST control); in assay [6], 1.3 fold enrichment (6-mer frequency, TF over GST control). For the same sequence, the binding signal in assay [7] is 1.03 fold enrichment (6-mer frequency, TF over GST control); in assay [8], 1.35 fold enrichment (6-mer frequency, TF over GST control); in [9], 1.06 fold enrichment (6-mer frequency, TF over GST control); in [10], 1.35 fold enrichment (6-mer frequency, TF over GST control).

TTGTAT: the binding signal was 1.26 fold enrichment (6-mer frequency, TF over GST control) in assay [1]; 1.26 fold enrichment (6-mer frequency, TF over GST control) in [2]; 1.21 fold enrichment (6-mer frequency, TF over GST control) in assay [3]; 1.28 fold enrichment (6-mer frequency, TF over GST control) in [4]; 1.35 fold enrichment (6-mer frequency, TF over GST control) in [5]; 1.43 fold enrichment (6-mer frequency, TF over GST control) in assay [6]. Moreover, the binding signal in assay [7] was 1.4 fold enrichment (6-mer frequency, TF over GST control); in assay [8], 1.34 fold enrichment (6-mer frequency, TF over GST control); in [9], 1.42 fold enrichment (6-mer frequency, TF over GST control); in [10], 1.3 fold enrichment (6-mer frequency, TF over GST control).
